# Source: PubChem BioAssay (NCATS)
# Inconclusive results are not listed. A call without a number means that no potency is given here. Activity calls are given as the source filed them. Unless noted, calls follow the shape of the dose curve; as a rule, active = well fitted curve in the direction sought with a large enough effect; inconclusive = small, poorly fitted or top-dose-only effect, or another doubt; inactive = no such curve, though single readings can be large; an effect the other way counts as inactive or inconclusive.
# Tests used:
# [1] = qHTS for differential inhibitors of proliferation of Plasmodium falciparum line D10 (AID 1877);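 also: parasites grown with compound for 72 h before DNA staining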; also: potency is read from the fitted curve at half-maximal effect
# [2] = qHTS for differential inhibitors of proliferation of Plasmodium falciparum line Dd2 (AID 1882); conditions: Potency: Plasmodium falciparum Dd2 proliferation inhibition; also: nearly all actives have a fitted effect of over 65% in size; also: potency is read from the fitted curve at half-maximal effect
# How it was run: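 RBC culture, 0.3% parasitemia / 2.5% Hct final; cpd added by pin tool in DMSO; 72 h, 37 C, 5% CO2; lysis buffer + SYBR Green I, o/n RT dark; FI 485/535; norm. to artemisinin 0.29 uM and DMSO.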
# [3] = qHTS for differential inhibitors of proliferation of Plasmodium falciparum line W2 (AID 1883); conditions: Potency: Plasmodium falciparum W2 proliferation inhibition;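 also: parasites grown with compound for 72 h before lysis and staining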; also: potency is read from the fitted curve at half-maximal effect
# [4] = qHTS for differential inhibitors of proliferation of Plasmodium falciparum line HB3 (AID 1886); conditions: Potency: Plasmodium falciparum HB3 proliferation inhibition;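 also: parasites grown with compound for 72 h before SYBR Green readout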; also: potency is read from the fitted curve at half-maximal effect
# [5] = biological target: Ferritin light chain (Equus caballus) (UniProt P02791); assay: qHTS Validation Assay for Identification of Novel General Anesthetics (AID 2323); also: series mostly up to about 77 µM
# How it was run: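 Normalized fluorescence response, scaled between free 1-AMA and 1-AMA/apoferritin complex, fitted to a four-parameter Hill equation for concentration-effect values. Binding mix: 10 uM horse-spleen apoferritin, 50% saturated 1-AMA in PBS; read 380/535 nm after 10 min.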
# [6] = biological target: ATP-dependent DNA helicase Q1 (Homo sapiens) (UniProt P46063); assay: qHTS Validation Assay for Inhibitors of RecQ-Like Dna Helicase 1 (RECQ1) (AID 2353); also: potency is read from the fitted curve at half-maximal effect
# ATP-dependent DNA helicase Q1 (Homo sapiens), sequence (P46063 whole entry, looked up): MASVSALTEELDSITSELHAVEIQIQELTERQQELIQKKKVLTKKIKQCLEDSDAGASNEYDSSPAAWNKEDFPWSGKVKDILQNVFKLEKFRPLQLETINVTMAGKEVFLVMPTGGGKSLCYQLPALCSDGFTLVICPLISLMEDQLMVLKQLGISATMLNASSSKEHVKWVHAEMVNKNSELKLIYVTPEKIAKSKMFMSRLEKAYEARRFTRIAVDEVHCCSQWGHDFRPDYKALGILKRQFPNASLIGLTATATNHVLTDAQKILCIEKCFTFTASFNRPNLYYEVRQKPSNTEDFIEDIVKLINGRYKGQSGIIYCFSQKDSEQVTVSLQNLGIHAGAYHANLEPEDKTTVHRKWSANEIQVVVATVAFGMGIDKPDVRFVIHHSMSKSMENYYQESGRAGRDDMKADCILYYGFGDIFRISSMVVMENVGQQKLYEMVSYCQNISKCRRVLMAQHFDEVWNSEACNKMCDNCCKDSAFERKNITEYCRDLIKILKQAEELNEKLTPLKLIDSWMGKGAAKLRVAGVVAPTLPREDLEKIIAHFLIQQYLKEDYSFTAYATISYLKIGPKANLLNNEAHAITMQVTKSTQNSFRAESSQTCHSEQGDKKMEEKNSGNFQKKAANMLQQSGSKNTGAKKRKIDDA
# How it was run: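 RECQ1T1 50 nM; forked duplex (20 bp + 30-nt ss tails) 200 nM, ATP 2 mM final; pH 8.0, 2 mM MgCl2, 2.5 ug/ml poly(dI-dC); 15 min compound preincubation; discontinuous kinetic read over 2 h at RT.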
# [7] = biological target: RecQ-like DNA helicase BLM (Homo sapiens) (UniProt P54132); assay: qHTS Validation Assay for Inhibitors of Bloom's syndrome helicase (BLM) (AID 2364)
# RecQ-like DNA helicase BLM (Homo sapiens), sequence (P54132 whole entry, looked up): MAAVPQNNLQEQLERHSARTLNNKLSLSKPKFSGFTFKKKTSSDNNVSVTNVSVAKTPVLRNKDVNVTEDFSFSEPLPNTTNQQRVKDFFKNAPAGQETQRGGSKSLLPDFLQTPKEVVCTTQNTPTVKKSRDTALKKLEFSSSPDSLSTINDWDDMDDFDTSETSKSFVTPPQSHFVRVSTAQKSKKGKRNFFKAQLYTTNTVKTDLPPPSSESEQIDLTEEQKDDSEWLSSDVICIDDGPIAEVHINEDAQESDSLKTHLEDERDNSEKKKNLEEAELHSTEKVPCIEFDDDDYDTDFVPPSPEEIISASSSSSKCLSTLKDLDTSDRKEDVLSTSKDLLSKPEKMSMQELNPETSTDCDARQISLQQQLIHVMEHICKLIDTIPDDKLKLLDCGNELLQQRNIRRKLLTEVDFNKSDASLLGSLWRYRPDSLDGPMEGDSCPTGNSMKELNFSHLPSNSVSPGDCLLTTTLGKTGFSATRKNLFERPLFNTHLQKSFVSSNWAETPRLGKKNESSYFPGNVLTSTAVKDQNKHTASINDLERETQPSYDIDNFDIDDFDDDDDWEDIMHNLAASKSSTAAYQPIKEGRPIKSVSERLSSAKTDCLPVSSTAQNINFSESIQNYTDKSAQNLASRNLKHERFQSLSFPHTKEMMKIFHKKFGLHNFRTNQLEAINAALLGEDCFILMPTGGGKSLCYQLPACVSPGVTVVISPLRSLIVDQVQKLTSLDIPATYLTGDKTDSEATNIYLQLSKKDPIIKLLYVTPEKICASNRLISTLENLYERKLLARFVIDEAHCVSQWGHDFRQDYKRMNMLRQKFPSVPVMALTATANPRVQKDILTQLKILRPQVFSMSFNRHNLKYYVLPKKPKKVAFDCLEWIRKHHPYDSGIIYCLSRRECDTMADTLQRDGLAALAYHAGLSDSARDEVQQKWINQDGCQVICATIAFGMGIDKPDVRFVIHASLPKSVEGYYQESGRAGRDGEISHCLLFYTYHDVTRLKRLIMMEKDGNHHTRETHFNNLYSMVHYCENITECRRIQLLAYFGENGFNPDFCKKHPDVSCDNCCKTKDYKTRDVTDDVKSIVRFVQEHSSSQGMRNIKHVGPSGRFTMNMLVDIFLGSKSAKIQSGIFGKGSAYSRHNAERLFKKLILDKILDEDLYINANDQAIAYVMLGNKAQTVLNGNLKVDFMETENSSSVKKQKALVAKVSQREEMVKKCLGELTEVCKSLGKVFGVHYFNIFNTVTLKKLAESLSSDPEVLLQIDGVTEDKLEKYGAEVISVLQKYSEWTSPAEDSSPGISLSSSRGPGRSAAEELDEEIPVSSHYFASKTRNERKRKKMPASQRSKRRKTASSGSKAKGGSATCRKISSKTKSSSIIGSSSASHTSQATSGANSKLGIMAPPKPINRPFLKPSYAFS
# How it was run: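 Forked 20-bp duplex substrate (200 nM, TAMRA/BHQ-2) plus 2 mM ATP added after 15 min compound preincubation with 50 nM enzyme, pH 8.0, poly(dI-dC) 2.5 ug/ml. Strand separation followed by fluorescence (525/598 nm) over 2 h, normalized to enzyme-free and DMSO controls.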
# [8] = Cytometric Cell-Based qHTS for Inhibitors of the mTORC1 Signaling Pathway in MEF (Tsc2-/-, p53-/-) Cells (AID 2660);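 also: Tsc2 and p53 null MEFs carrying empty vector with compound for 24 h; percent of cells above a phospho-rpS6 to PI ratio cutoff in each well; series mostly up to about 38 µM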
# How it was run: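 Immunofluorescence qHTS of rpS6 Ser235/236 phosphorylation: MEFs (Tsc2-/-, p53-/-) treated 24 h, 37 C, in DMEM + 10% FBS. Alexa-488 signal normalized to PI count, referenced to rapamycin (7.5 nM) and DMSO; PI cell number recorded for viability.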
# [9] = High Content Imaging Cell-Based qHTS for Inhibitors of the mTORC1 Signaling Pathway in MEF (Tsc2-/-, p53-/-) Cells (AID 2666);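 also: percent of cells scored positive for phospho-rpS6 Ser235/236 immunostaining by imaging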
# How it was run: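 Tsc2-/-, p53-/- MEFs (empty-vector stable) grown in DMEM + 10% FBS were exposed to compounds for 24 hrs at 37 degree Celsius, fixed, and stained with Alexa-488 anti-phospho-rpS6 Ser235/236 plus Hoechst. Imaging gave the percentage of positive cells per well.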
# [10] = High Content Imaging Cell-Based qHTS for Inhibitors of the mTORC1 Signaling Pathway in MEF Cells (AID 2667);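 also: Tsc2-/- p53-/- MEFs stably re-expressing wild-type Tsc2 exposed 24 h; series mostly up to about 38 µM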
# How it was run: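 Tsc2-/-, p53-/- MEFs stably re-expressing WT Tsc2, grown in DMEM + 10% FBS, were treated with compounds for 24 hrs at 37 degree Celsius, fixed, and stained with Alexa-488 phospho-rpS6 Ser235/236 antibody plus Hoechst; results given as % positive cells.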
# [11] = Cytometry Cell-Based qHTS for Inhibitors of the mTORC1 Signaling Pathway in MEF cells (AID 2668); also: potency is read from the fitted curve at half-maximal effect
# How it was run: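 In MEFs grown in DMEM + 10% FBS, a 24 hrs compound exposure preceded imaging of phospho-rpS6 Ser235/236 by laser-scanning cytometry.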
# [12] = Validation screen for small molecules that induce DNA re-replication in MCF 10A normal breast cells (AID 463097); also: nearly all actives have a fitted effect of over 60% in size
# How it was run: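 Following 48 hr compound incubation (37 C, 5% CO2), MCF 10A cells receive Hoechst for 40 min at 37 C. Nuclei are then scanned (excitation 405 nm, emission 500-530 nm) for total fluorescence intensity.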
# [13] = biological target: Ubiquitin carboxyl-terminal hydrolase 2 (Homo sapiens) (UniProt O75604); assay: qHTS Validation Assay for Inhibitors of Ubiquitin-specific Protease USP2a Using CHOP2 as the Reporter (AID 463106)
# Ubiquitin carboxyl-terminal hydrolase 2 (Homo sapiens), sequence (O75604 whole entry, looked up): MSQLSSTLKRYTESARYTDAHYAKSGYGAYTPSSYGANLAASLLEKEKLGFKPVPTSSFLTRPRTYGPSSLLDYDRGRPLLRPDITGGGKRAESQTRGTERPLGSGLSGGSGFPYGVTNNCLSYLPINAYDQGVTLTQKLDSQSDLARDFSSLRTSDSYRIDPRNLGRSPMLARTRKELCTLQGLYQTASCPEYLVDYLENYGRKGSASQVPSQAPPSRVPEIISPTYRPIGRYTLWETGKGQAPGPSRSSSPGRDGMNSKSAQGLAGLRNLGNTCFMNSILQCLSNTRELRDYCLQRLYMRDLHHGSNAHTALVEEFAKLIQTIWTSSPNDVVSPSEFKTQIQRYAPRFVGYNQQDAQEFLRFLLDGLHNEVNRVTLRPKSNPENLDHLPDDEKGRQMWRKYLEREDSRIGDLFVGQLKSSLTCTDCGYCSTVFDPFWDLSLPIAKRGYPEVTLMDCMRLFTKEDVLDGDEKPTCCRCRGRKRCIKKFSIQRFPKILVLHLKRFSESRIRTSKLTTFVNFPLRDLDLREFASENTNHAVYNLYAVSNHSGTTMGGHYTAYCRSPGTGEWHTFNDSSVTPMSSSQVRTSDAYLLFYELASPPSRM
# How it was run: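 Readout was coupled fluorescence (Ex 485/Em 531 nm), read 60 min after adding 25 nM final Ub-CHOP2 and 25 nM reporter substrate. Beforehand, 10 nM final USP2 core had 30 min at RT with compound in pH 8.0 buffer. Curves were fitted after normalization to NEM and flagged for artifacts using time-zero reads.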
# [14] = biological target: DNA polymerase III PolC-type (Bacillus subtilis (strain 168)) (UniProt P13267); assay: qHTS Validation Assay for the Inhibitors of DNA Replication in Gram-Positive Bacteria (AID 485295);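 also: reconstituted holoenzyme with PolC plus beta clamp SSB and primase; PicoGreen fluorescence of double-stranded DNA made on primed circular M13 template; series mostly up to about 57 µM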
# DNA polymerase III PolC-type (Bacillus subtilis (strain 168)), sequence (P13267 whole entry, looked up): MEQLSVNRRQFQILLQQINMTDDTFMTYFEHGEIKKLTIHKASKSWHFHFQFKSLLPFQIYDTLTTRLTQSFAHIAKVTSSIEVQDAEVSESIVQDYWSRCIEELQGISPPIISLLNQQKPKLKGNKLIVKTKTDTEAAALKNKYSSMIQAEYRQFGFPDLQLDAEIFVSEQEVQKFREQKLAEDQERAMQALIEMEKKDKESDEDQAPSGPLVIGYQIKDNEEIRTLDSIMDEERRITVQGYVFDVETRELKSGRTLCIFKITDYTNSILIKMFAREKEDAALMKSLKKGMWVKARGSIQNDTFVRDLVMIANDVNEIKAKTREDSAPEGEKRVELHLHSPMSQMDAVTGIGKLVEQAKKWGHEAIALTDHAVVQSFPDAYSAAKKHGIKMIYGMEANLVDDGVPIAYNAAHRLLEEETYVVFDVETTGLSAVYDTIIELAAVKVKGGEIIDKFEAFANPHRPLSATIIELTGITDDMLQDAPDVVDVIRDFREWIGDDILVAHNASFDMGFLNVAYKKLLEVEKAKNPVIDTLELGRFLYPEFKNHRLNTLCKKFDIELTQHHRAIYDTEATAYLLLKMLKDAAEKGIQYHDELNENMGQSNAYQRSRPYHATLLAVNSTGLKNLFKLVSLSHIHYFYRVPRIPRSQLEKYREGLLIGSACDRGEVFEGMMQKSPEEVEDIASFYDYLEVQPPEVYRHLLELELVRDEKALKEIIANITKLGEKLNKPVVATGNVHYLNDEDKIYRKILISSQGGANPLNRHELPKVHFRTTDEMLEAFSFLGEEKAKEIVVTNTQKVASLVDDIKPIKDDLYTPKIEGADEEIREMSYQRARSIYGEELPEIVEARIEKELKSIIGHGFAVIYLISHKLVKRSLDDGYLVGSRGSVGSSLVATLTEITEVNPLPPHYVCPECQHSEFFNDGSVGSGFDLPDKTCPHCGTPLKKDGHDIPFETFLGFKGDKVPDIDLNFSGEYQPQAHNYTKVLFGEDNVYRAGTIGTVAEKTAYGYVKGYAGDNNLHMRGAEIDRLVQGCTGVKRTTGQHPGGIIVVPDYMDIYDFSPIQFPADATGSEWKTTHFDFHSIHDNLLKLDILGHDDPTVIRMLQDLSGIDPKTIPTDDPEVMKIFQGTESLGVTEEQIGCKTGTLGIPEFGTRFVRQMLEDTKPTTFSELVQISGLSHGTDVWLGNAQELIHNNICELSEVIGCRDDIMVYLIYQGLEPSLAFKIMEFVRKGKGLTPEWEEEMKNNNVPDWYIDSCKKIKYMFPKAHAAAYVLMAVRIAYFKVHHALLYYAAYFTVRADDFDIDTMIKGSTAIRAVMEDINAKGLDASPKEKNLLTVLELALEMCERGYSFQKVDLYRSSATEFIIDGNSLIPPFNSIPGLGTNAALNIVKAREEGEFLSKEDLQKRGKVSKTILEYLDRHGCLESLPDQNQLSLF
# How it was run: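 Inhibition of DNA synthesis by the reconstituted PolC holoenzyme, monitored through PicoGreen staining of dsDNA formed from ssM13Gori, dNTPs and NTPs, with compound preincubation and room-temperature reaction.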
# [15] = biological target: Tumor susceptibility gene 101 protein (Homo sapiens) (UniProt Q99816); assay: qHTS Validation Assay for Iinhibitors of HIV-1 Budding by Blocking the Interaction of PTAP/TSG101 (AID 485342; calls by dose curve)
# Tumor susceptibility gene 101 protein (Homo sapiens), sequence (Q99816 whole entry, looked up, the tested form may be a part): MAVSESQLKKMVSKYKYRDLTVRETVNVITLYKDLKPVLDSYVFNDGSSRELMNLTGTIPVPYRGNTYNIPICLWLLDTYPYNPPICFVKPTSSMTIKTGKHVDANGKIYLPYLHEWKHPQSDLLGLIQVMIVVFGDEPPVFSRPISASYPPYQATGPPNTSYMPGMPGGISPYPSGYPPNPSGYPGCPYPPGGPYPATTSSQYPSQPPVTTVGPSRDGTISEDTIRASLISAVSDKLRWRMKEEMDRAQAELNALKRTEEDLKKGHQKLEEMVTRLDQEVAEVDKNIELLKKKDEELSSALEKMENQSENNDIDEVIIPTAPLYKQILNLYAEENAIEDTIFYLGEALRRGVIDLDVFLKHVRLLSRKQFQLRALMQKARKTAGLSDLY
# How it was run: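 Compound wells held the Tsg101 binding domain (10 uM) and a FITC-conjugated PTAP peptide (50 nM) in buffer at pH 7.5 containing 0.15 M NaCl and 0.01% Tween 20; polarization was recorded after 20 min, r.t.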
# [16] = biological target: Beta-2 adrenergic receptor (Homo sapiens) (UniProt P07550); assay: qHTS validation assay of beta-arrestin-biased ligands of beta2-adrenergic receptor (AID 485366)
# Beta-2 adrenergic receptor (Homo sapiens), sequence (P07550 whole entry, looked up): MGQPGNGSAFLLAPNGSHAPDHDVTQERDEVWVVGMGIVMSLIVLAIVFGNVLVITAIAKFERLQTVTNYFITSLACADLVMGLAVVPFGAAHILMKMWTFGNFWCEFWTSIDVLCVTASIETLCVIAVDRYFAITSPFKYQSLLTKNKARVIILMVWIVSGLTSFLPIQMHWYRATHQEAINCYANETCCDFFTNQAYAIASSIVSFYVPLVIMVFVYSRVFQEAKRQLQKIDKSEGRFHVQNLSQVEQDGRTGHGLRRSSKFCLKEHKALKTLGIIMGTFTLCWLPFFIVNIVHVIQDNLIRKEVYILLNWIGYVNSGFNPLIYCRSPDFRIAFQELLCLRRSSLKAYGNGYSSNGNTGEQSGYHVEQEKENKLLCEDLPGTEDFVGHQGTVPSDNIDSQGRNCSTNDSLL
# How it was run: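 Agonism was measured as beta-arrestin recruitment to recombinant beta2-AR, releasing tTA to drive luciferase. Cells were exposed for 18 hr at 37 degrees C to a series up to 46 microM. %Activity from corrected luminescence gave concentration-response curves.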
# [17] = biological target: ATP-dependent 6-phosphofructokinase (Trypanosoma brucei brucei) (UniProt O15648); assay: qHTS Validation Assay to Find Inhibitors of T. brucei phosphofructokinase (AID 485368); also: potency is read from the fitted curve at half-maximal effect
# How it was run: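 ADP-Glo luminescence, two-step: residual ATP depleted, then ADP converted to ATP for luciferase. Enzyme 1.25 nM, F6P 0.5 mM, ATP 0.1 mM, pH 8.0 TEA buffer, 45 min RT. Curves fitted and classed by quality and efficacy.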
# [18] = Quantitative high throughput screen for delayed death inhibitors of the malarial parasite plastid, 96 hour incubation (AID 488745); also: nearly all actives have a fitted effect of over 70% in size; also: potency is read from the fitted curve at half-maximal effect
# How it was run: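 Luciferase-expressing P. falciparum, infected RBCs 2% Hct/0.1% parasitemia (final); 96 h cpd exposure, 37 C, 5% CO2; RPMI 1640 + 0.5% Albumax, bicarbonate, gentamycin. Readout: luminescence loss = growth inhibition.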
# [19] = qHTS Assay for Modulators of Human Peripheral Myelin Protein 22 (PMP22) Expression/Activity (AID 1967; active = well fitted curve in the direction sought with a large enough effect in the signal ratio; the % refers to the signal ratio)
# How it was run: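 Engineered MSC80 cells, Pmp22-promoter green and EF-alpha red luciferase reporters; 24h compound treatment at 37 °C. Concentration-response fits on green, red and ratio signals, each overlap-corrected, with %Activity normalized to untreated wells.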
Structure (SMILES),Potency [1],Potency [2],Potency [3],Potency [4],outcome [5],Potency [6],outcome [7],Potency [8],Potency [9],Potency [10],Potency [11],outcome [12],outcome [13],outcome [14],outcome [15],outcome [16],Potency [17],Potency [18],outcome [19]
CCN(CC)CCOC(=O)C1(C2CCCCC2)CCCCC1,15.8 µM (active),5.01 µM (active),5.62 µM (active),12.6 µM (active),inactive,inactive,inactive,inactive,inactive,inactive,inactive,inactive,inactive,inactive,inactive,inactive,inactive,inactive,–
CCN(CC)CCNC(=O)c1cc(Cl)c(N)cc1OC,inactive,inactive,–,inactive,–,inactive,inactive,inactive,inactive,inactive,inactive,inactive,inactive,inactive,inactive,inactive,inactive,inactive,inactive
C#CCN(C)Cc1ccccc1,inactive,inactive,–,inactive,inactive,inactive,–,inactive,inactive,inactive,inactive,inactive,inactive,inactive,inactive,inactive,–,inactive,–
COc1ccc(Cl)cc1C(=O)NCCc1ccc(S(=O)(=O)NC(=O)NC2CCCCC2)cc1,inactive,inactive,–,inactive,inactive,inactive,–,inactive,inactive,inactive,inactive,inactive,inactive,inactive,inactive,inactive,–,inactive,–
C=Cc1c(C)c2cc3[nH]c(cc4nc(cc5nc(cc1[nH]2)C(C)=C5CCC(=O)O)C(CCC(=O)O)=C4C)c(C)c3C=C,inactive,inactive,inactive,inactive,–,11.2 µM (active),inactive,inactive,inactive,inactive,inactive,inactive,–,inactive,inactive,inactive,19 µM (active),inactive,inactive
Nc1cc(=O)[nH]c(N)n1,inactive,inactive,inactive,inactive,inactive,inactive,–,inactive,inactive,inactive,inactive,inactive,inactive,inactive,inactive,inactive,–,inactive,–
CNCCCC1c2ccccc2C=Cc2ccccc21,14.1 µM (active),–,4.47 µM (active),11.2 µM (active),inactive,inactive,inactive,inactive,inactive,inactive,inactive,inactive,inactive,inactive,inactive,inactive,–,inactive,–
NC1CCN(c2cccc(Cl)n2)CC1,inactive,–,5.62 µM (active),inactive,inactive,inactive,–,inactive,inactive,inactive,inactive,inactive,inactive,inactive,inactive,inactive,inactive,inactive,–
CC(C)(C)c1onc(OCP(=O)(O)O)c1CC(N)C(=O)O (stereo not given),inactive,inactive,–,inactive,inactive,inactive,–,inactive,inactive,inactive,inactive,inactive,inactive,inactive,inactive,inactive,inactive,inactive,inactive
CC1=C(CC(=O)O)c2cc(F)ccc2/C1=C\c1ccc(S(C)=O)cc1 (stereo not given),inactive,inactive,–,inactive,–,inactive,–,inactive,inactive,inactive,inactive,inactive,inactive,inactive,inactive,inactive,–,inactive,–
CC(CN1c2ccccc2Sc2ccccc21)N(C)C (stereo not given),14.1 µM (active),5.01 µM (active),2.24 µM (active),11.2 µM (active),inactive,inactive,–,inactive,inactive,–,–,–,inactive,inactive,inactive,inactive,–,–,–
C[C@](N)(Cc1ccc(O)cc1)C(=O)O,inactive,inactive,inactive,inactive,inactive,inactive,–,inactive,inactive,inactive,inactive,inactive,inactive,inactive,inactive,inactive,inactive,–,–
NC(=O)c1ncn([C@@H]2O[C@H](CO)[C@@H](O)[C@H]2O)n1,inactive,inactive,–,inactive,inactive,inactive,inactive,inactive,inactive,inactive,inactive,inactive,inactive,inactive,inactive,inactive,inactive,–,–
OCCN1CCN(CCCN2c3ccccc3Sc3ccc(Cl)cc32)CC1,8.91 µM (active),7.94 µM (active),2.51 µM (active),5.01 µM (active),inactive,inactive,inactive,–,inactive,–,7.36 µM (active),–,inactive,inactive,inactive,inactive,inactive,5.22 µM (active),–
